Measurements taken from PubChem BioAssay AID624430 (Broad Institute, 2012).
Measured potencies and affinities stand elsewhere. Activity calls are given as the source filed them.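 How the source made its calls: active means compound whose falling signal curve reaches half its effect at no more than twice the top valid dose; inconclusive means flat curve with 30 to 70% inhibition, or poor fit; inactive means the rest.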

Assay: inhibitors of TRPM1-promoter reporter in SK-MEL-5 – cell-based, luciferase, dry powder, set 8, MITF inhibitor project, dose response (AID 624430)
Conditions: SK-MEL-5 TRPM1 promoter luciferase reporter, 24 h; series mostly up to 35 µM

outcome, inactive:
O=C1C=C(NC2CCCCC2)C(=O)c2ccccc21
O=C1C=C(Nc2ccc(F)cc2)C(=O)c2ccccc21
Cc1ccc(NC2=CC(=O)c3ccccc3C2=O)cc1C
CC1=C(N)C(=O)c2ccccc2C1=O
O=C1C=C(Nc2ccc3ccccc3c2)C(=O)c2ccccc21
O=C1C=C(NCc2ccccc2)C(=O)c2ccccc21
COc1ccc(NC2=CC(=O)c3ccccc3C2=O)cc1
